# Like-named read-outs stand apart in the source and are kept apart here.
# Tests used:
# TAOK2 = conditions: concentration: 1 μM, replicates: in singlicate; n = 1
# TAOK3 = conditions: concentration: 1 μM, replicates: in singlicate; n = 1
# TBK1 = conditions: concentration: 1 μM, replicates: in singlicate; n = 1
# TEC = conditions: concentration: 1 μM, replicates: in singlicate; n = 1
# TESK1 = conditions: concentration: 1 μM, replicates: in singlicate; n = 1
# TGFBR1 = conditions: n = 1
# TGFBR2 = conditions: concentration: 1 μM, replicates: in singlicate; n = 1
# TIE1 = conditions: concentration: 1 μM, replicates: in singlicate; n = 1
# TIE2 = tested on: T1, TIE2; conditions: concentration: 1 μM, replicates: in singlicate; n = 1
# T1 construct: gene TEK
# TLK1 = conditions: concentration: 1 μM, replicates: in singlicate; n = 1
# TLK2 = conditions: concentration: 1 μM, replicates: in singlicate; n = 1
# TNIK = conditions: concentration: 1 μM, replicates: in singlicate; n = 1
# TNK1 = conditions: concentration: 1 μM, replicates: in singlicate; n = 1
# TNK2 = conditions: concentration: 1 μM, replicates: in singlicate; n = 1
# TNNI3K = conditions: concentration: 1 μM, replicates: in singlicate; n = 1
# TRKA = tested on: T2, TRKA; conditions: concentration: 1 μM, replicates: in singlicate; n = 1
# T2 construct: gene NTRK1
# TRKB = conditions: concentration: 1 μM, replicates: in singlicate; n = 1
# TRKC = tested on: T3, TRKC; conditions: concentration: 1 μM, replicates: in singlicate; n = 1
# T3 construct: gene NTRK3
# TRPM6 = conditions: concentration: 1 μM, replicates: in singlicate; n = 1
# TSSK1B = conditions: concentration: 1 μM, replicates: in singlicate; n = 1
# [1] = concentration: 1 μM, replicates: in singlicate
# 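Also: KINOMEscan kinase panel screen.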
smiles,measurement,setting,value
CC(C)(C)n1cnc2c(N)ncnc21 [SKF-97359],%Inh,TAOK2,0%
same,%Inh,TAOK3,0%
same,%Inh,TBK1,19%
same,%Inh,TEC,0%
same,%Inh,TESK1,0%
same,%Inh,TGFBR1; [1],30%
same,%Inh,TGFBR2,0%
same,%Inh,TIE1,0%
same,%Inh,TIE2,17%
same,%Inh,TLK1,67%
same,%Inh,TLK2,2%
same,%Inh,TNIK,0%
same,%Inh,TNK1,16%
same,%Inh,TNK2,40%
same,%Inh,TNNI3K,0%
same,%Inh,TRKA,74%
same,%Inh,TRKB,47%
same,%Inh,TRKC,18%
same,%Inh,TRPM6,3%
same,%Inh,TSSK1B,0%
COc1ccc(Nc2nccc(N3CCC(NC(=O)Nc4cc(C)ccc4C)C3)n2)cc1 (stereo not drawn) [GSK1379741],%Inh,TAOK2,0%
same,%Inh,TAOK3,0%
same,%Inh,TBK1,0%
same,%Inh,TEC,20%
same,%Inh,TESK1,14%
same,%Inh,TGFBR1; [1],0%
same,%Inh,TGFBR2,0%
same,%Inh,TIE1,0%
same,%Inh,TIE2,0%
same,%Inh,TLK1,0%
same,%Inh,TLK2,0%
same,%Inh,TNIK,0%
same,%Inh,TNK1,0%
same,%Inh,TNK2,9%
same,%Inh,TNNI3K,0%
same,%Inh,TRKA,0%
same,%Inh,TRKB,0%
same,%Inh,TRKC,22%
same,%Inh,TRPM6,32%
same,%Inh,TSSK1B,13%
NS(=O)(=O)c1cccc(-c2ccc3nccc(-c4cccc(S(N)(=O)=O)c4)c3c2)c1 [GW867253],%Inh,TAOK2,31%
same,%Inh,TAOK3,6%
same,%Inh,TBK1,15%
same,%Inh,TEC,0%
same,%Inh,TESK1,7%
same,%Inh,TGFBR1; [1],0%
same,%Inh,TGFBR2,0%
same,%Inh,TIE1,5%
same,%Inh,TIE2,0%
same,%Inh,TLK1,3%
same,%Inh,TLK2,15%
same,%Inh,TNIK,16%
same,%Inh,TNK1,0%
same,%Inh,TNK2,0%
same,%Inh,TNNI3K,0%
same,%Inh,TRKA,0%
same,%Inh,TRKB,0%
same,%Inh,TRKC,0%
same,%Inh,TRPM6,0%
same,%Inh,TSSK1B,0%
O=C(Nc1n[nH]c2cc(-c3cccc(F)c3)ccc12)C1CC1 [SB-735464],%Inh,TAOK2,32%
same,%Inh,TAOK3,8%
same,%Inh,TBK1,10%
same,%Inh,TEC,0%
same,%Inh,TESK1,17%
same,%Inh,TGFBR1; [1],5%
same,%Inh,TGFBR2,0%
same,%Inh,TIE1,0%
same,%Inh,TIE2,16%
same,%Inh,TLK1,16%
same,%Inh,TLK2,0%
same,%Inh,TNIK,72%
same,%Inh,TNK1,9%
same,%Inh,TNK2,0%
same,%Inh,TNNI3K,0%
same,%Inh,TRKA,4%
same,%Inh,TRKB,2%
same,%Inh,TRKC,38%
same,%Inh,TRPM6,7%
same,%Inh,TSSK1B,0%
N#Cc1ccc(-c2cc(-c3c[nH]nc3-c3ccccn3)ccn2)cc1 [GW693028],%Inh,TAOK2,0%
same,%Inh,TAOK3,0%
same,%Inh,TBK1,6%
same,%Inh,TEC,44%
same,%Inh,TESK1,23%
same,%Inh,TGFBR1; 1 µM,87%
same,%Inh,TGFBR2,83%
same,%Inh,TIE1,0%
same,%Inh,TIE2,0%
same,%Inh,TLK1,0%
same,%Inh,TLK2,0%
same,%Inh,TNIK,75%
same,%Inh,TNK1,0%
same,%Inh,TNK2,12%
same,%Inh,TNNI3K,31%
same,%Inh,TRKA,0%
same,%Inh,TRKB,4%
same,%Inh,TRKC,16%
same,%Inh,TRPM6,0%
same,%Inh,TSSK1B,16%
N#Cc1c(N2CCOCC2)sc(-c2ccn[nH]2)c1-c1ccc(Cl)cc1,%Inh,TAOK2,0%
same,%Inh,TAOK3,0%
same,%Inh,TBK1,12%
same,%Inh,TEC,12%
same,%Inh,TESK1,0%
same,%Inh,TGFBR1; [1],19%
same,%Inh,TGFBR2,0%
same,%Inh,TIE1,0%
same,%Inh,TIE2,5%
same,%Inh,TLK1,11%
same,%Inh,TLK2,0%
same,%Inh,TNIK,0%
same,%Inh,TNK1,0%
same,%Inh,TNK2,0%
same,%Inh,TNNI3K,0%
same,%Inh,TRKA,12%
same,%Inh,TRKB,6%
same,%Inh,TRKC,8%
same,%Inh,TRPM6,0%
same,%Inh,TSSK1B,0%
